Compounds with a hit are over-represented: about 21% of the library has one in this group of screens.
Pf growth 48h: inhibits P. falciparum growth in the first generation, 48 h; P. falciparum luciferase growth in erythrocytes, 48 h; AID 504832; Potency, µM (titrated, usually from 28.7 µM), for the others: at the highest dose activity change, negative = inhibition, usual class: inhibitors; actives 5.9% (n = 310,000); further: potency means the concentration at half of the fitted maximal effect; on the % scale 0 is the no-effect control and ±100 the full control effect
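A one-generation exposure of luciferase-tagged malaria parasites in RPMI 1640/Albumax erythrocyte culture, 37 C and 5% CO2. Inhibition is inferred from decreased luminescence after adding detection reagent.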
Pf growth 96h: P. falciparum growth inhibition at 96 hours; P. falciparum luciferase reporter growth, 96 h; actives 6.9% (n = 320,000); AID 504834; Potency, µM (series often up to 28.7 µM), inactives show at the top dose activity change, negative = inhibition, actives largely listed as inhibitors; further: potency means the concentration at half of the fitted maximal effect; on the % scale 0 is the no-effect control and ±100 the full control effect
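Cell-based qHTS: luciferase-tagged P. falciparum in erythrocytes (2% hematocrit, 0.05% parasitemia final) incubated with compounds for 96 hours, 37 C, 5% CO2; luciferase detection reagent then added and luminescence measured.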
NS1 function inh: influenza NS1 inhibition; Potency, µM (titrated, usually from 46.1 µM), for inactives: top-dose activity, positive = more growth; actives 0.4% (n = 270,000); calls by dose curve; further: potency means the concentration at half of the fitted maximal effect; actives are rising curves; nearly all actives have a fitted effect of over 50% in size
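Recovery from NS1-induced slow growth read by OD600 in budding yeast switched to galactose assay medium (pH 6.0, -URA) at 1:100 dilution. Compound 23 nl per well; the matching strain lacking NS1 serves as control.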
CHX counter: affects cycloheximide protein synthesis inhibition readout, counter-screen. max response, %. cell reporter, cycloheximide protein synthesis inhibition counterscreen. AID 2314. actives 12% (n = 300,000); in the data active means max response mostly above about 13%, no sharp cut-off; inactive means mostly below about 14%; further: read at 38.3 µM for the half of the compounds with a filed dose; 0% is about no effect
Shiga inhibitor: Shiga toxin inhibition | Vero cells, Shiga toxin protein synthesis inhibition reporter | inhibition, % at 38.7 µM | actives 9.2% (n = 290,000) | AID 2315; in the data active means inhibition mostly above about 28%, no sharp cut-off; inactive means mostly below about 43%; further: 0% is about no effect
* marks the source's active call; other numbers are inactive results; ? = inconclusive; · = no result shown. Unless noted, the call rests on the fitted dose curve; in most records, active means well fitted inhibition curve with a large enough effect; inconclusive means small, poorly fitted or top-dose-only effect, or another doubt; inactive means no such curve, though single readings can be large or run the other way.

SMILES | Pf growth 48h | Pf growth 96h | NS1 function inh | CHX counter | Shiga inhibitor
O=C(NCc1nnc(SCC(=O)N2CCN(c3ccccc3)CC2)o1)c1c(F)cccc1Cl | -15.6% | 10.4µM* | -18.1% | -2.5 | -6.2
O=C(c1ccc(Br)cc1)N(c1ccccn1)C1CCCCC1 | -6.2% | 1.6% | -59.1% | -1.7 | 7.1
O=C(Nc1ccc([N+](=O)[O-])cn1)c1ccc2c(c1)OCO2 | 206.3% | 2.5% | · | 30.9* | 67.6*
O=C1CSC(=S)N1Cc1cccnc1 | -29.6% | 17.9% | -89.3% | -6.1 | -9.3
COc1ccc(CN(C)C(=O)c2ccc(COc3ccccc3)cc2)c(OC)c1 | ? | ? | -27.1% | -1.2 | 2.5
COc1ccc(C2CC(c3ccc(Cl)cc3)=NN2C(=O)c2cccc([N+](=O)[O-])c2)cc1 (configuration not stated) | ? | ? | ? | 19.1* | 13.8
Cc1ccc(-n2nc3c(=O)n(CC(=O)NCCC4=CCCCC4)nc(C)c3c2C)cc1 | -10.0% | -17.6% | 2.5% | 0.7 | -3.1
Cc1oc(-c2ccc(Cl)cc2)nc1CN1CCC(C(=O)NCCCN2CCCC(C)C2)CC1 (configuration not stated) | 2.08µM* | 6.6% | 2.1% | -1.5 | -5.3
CCOCCCn1c(=S)[nH]c2cc(C(=O)N3CCN(C4CCCCC4)CC3)ccc2c1=O | 1.1% | 5.22µM* | -0.2% | -1.9 | -7.8
COc1cc(/C=N/N(C)c2ccccc2)cc(Cl)c1O | 4.7% | · | -150.8% | 37.5* | 122.8
Cc1c(NC(=O)C(C)n2cc([N+](=O)[O-])cn2)c(=O)n(-c2ccccc2)n1C (configuration not stated) | ? | -3.8% | · | 10.9 | 19.6
C[C@H]1CN=C(N(C)C)N1CCCC1CCCCC1 | ? | -97.0% | · | · | ·
COc1ccc(OC)c(/C=C/C(=O)OCC(=O)c2c(N)n(C)c(=O)n(C)c2=O)c1 | 11.3% | 25.4% | 9.4% | -2.9 | -2.2
O=C(c1ccc(S(=O)(=O)N2CCCC2)cc1)N(Cc1ccco1)C1CCS(=O)(=O)C1 (configuration not stated) | -18.4% | 1.9% | -3.4% | -2.3 | -12.2
CCOC(=O)CNC(=O)c1sc2ncnc(N3CCc4ccccc4C3)c2c1C | ? | · | -32.3% | 0.2 | 17.5
CCOC(=O)Cc1c(C)nc2c(-c3ccc(Cl)cc3)cnn2c1C | ? | 12.6% | -0.3% | 18.3 | 48.6*
COc1ccc(S(=O)(=O)N(CC(=O)NCC2CCCO2)c2ccccc2)cc1OC (configuration not stated) | -17.7% | -3.9% | 3.5% | -1.8 | -7.9
COC(=O)C1=C(c2ccc(Cl)c(C(F)(F)F)c2)C[C@@H]2CC[C@H]1N2C(=O)N1CCC(C)CC1 | ? | -3.9% | · | · | ·
CN(C)S(=O)(=O)c1cccc(-c2nn(-c3ccccc3)cc2/C=C(/C#N)C(=O)NCc2ccco2)c1 | -0.1% | ? | 23.5% | 16.2 | 14.3
CC1=NN(/C(=N\c2nnc(C)s2)Nc2ccc(C(C)(C)C)cc2)[C@H](c2ccc(C)cc2)S1 | 4.15µM* | 6.57µM* | -11.2% | 10.2 | 27.2*
O=C(COc1ccccc1Cl)NCc1ccco1 | 27.5% | · | -6.1% | 22.5* | 30.3
O=C(CCCc1ccccc1)Nc1cccc([N+](=O)[O-])c1 | 74.9% | 57.4% | -42.2% | 43.6* | ·
COc1ccc(C)cc1N(C(=O)c1snc(C(N)=O)c1N)C(C(=O)NC1CCCCC1)c1ccc(C)o1 (configuration not stated) | 9.28µM* | ? | 28.1% | -8.0 | -8.4
CN(C)c1ccc(C(CNS(=O)(=O)c2ccc([N+](=O)[O-])cc2)N2CCOCC2)cc1 (configuration not stated) | -10.8% | -4.0% | · | · | ·
Clc1ccc(OCCn2ccnc2)c2ccccc12 | ? | · | -112.3% | -3.1 | -11.6
SMILES | Pf growth 48h | Pf growth 96h | NS1 function inh | CHX counter | Shiga inhibitor
CCN(CC)CCC(c1ccc(OC)cc1)c1c(O)cc(OC)cc1OC (configuration not stated) | 1.31µM* | 1.31µM* | 0.8% | -1.2 | -0.3
COCCN1C(=O)/C(=C/c2ccc(OCc3ccc(C(=O)O)cc3)c(OC)c2)SC1=Nc1ccccc1 | 11.7µM* | 8.28µM* | 0.2% | -4.6 | -2.8
CCC(=O)N1CCN(c2ccc(Cl)cc2NC(=O)c2ccc(N3CCCC3)c([N+](=O)[O-])c2)CC1 | ? | 1.85µM* | 8.4% | 3.5 | -17.3
CC(=O)Nc1ccc(S(=O)(=O)N(C)CC(=O)OCC(=O)N(C)C2CCS(=O)(=O)C2)cc1 (configuration not stated) | 0.0% | ? | · | · | ·
O=C(Cn1nnc(-c2ccc(CN3CCOCC3)cc2)n1)N1CCCc2ccccc21 | ? | 2.62µM* | -17.9% | -6.4 | -17.2
Cc1c(Cl)c([N+](=O)[O-])nn1CCCC(=O)NCCc1ccccc1 | 41.0% | 7.38µM* | · | 31.2* | 101.8*
CC(C)(C)C(=O)Nc1nnc(SCc2cccc(F)c2)s1 | 235.2% | 154.2% | · | 52.9* | 90.8*
NC(=O)c1ccc2c(=O)c(O)c(-c3cc(Cl)c(N)c(Cl)c3)[nH]c2c1 | ? | 26.9% | ? | -2.3 | 9.9
Cn1ncc2c(NNC(=O)c3ccc(O)cc3)ncnc21 | 170.2% | -1.9% | · | 15.9 | 1.5
COCCCN(C(=O)CSCC(=O)Nc1cccc(C)c1)c1c(N)n(Cc2ccccc2)c(=O)[nH]c1=O | -7.6% | ? | · | · | ·

Screening data from PubChem.
